Screens (PubChem BioAssay)
Shown are actives, neighbours in structure and some others; about 5.5% of the full set was active somewhere.
MBNL1 CUG block – MBNL1-poly(CUG) RNA binding inhibition. Q9NR56. TR-FRET MBNL1-His/biotin-(CUG)12 binding, 665/545 ratio. Potency, µM (doses to about 57.5 µM), most hits filed as inhibitors. hit rate 0.036% among 280,000; active means well fitted inhibition curve with a large enough effect in the signal ratio, with a control signal flat, not every such curve was filed as active; inconclusive means small, poorly fitted or top-dose-only effect, or effect the other way, or a change in a side signal; inactive means no such curve, though single readings can be large or run the other way; the % refers to the signal ratio
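His-tagged MBNL1 binding to biotinylated (CUG)12 RNA was measured by TR-FRET using terbium anti-His antibody (0.055 ng/ul final) and streptavidin-XL665 (5 nM final). Compounds were titrated 92 nM to 58 uM; 60 min at room temperature.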
Six1-Eya2 inh – inhibitors of human Six1/Eya2 interaction. AlphaScreen GST-Six1/His-Eya2 binding, biochemical; active compounds read low. AID 651725. activity change, % (no concentration beside the values). Q15475+O00167. hit rate 0.56% among 360,000; in the data active means activity change below about -65%; inconclusive means mostly about -30% to -63%
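AlphaScreen luminescence read after one hour at 37 °C in darkness. Pin-transferred compounds met GST-Six1 and His-Eya2 protein (5X stock 250 nM/500 nM) plus glutathione donor and Ni-chelate acceptor beads (5X, 50 ug/mL).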
Gal4-VP16 FLuc – counter-screen for ROR gamma inhibitors: Gal4-VP16 reporter; Potency, µM (titrated, usually from 53.6 µM), actives largely listed as inhibitors; AID 2546; hit rate 3.5% among 310,000; Drosophila S2 Gal4-VP16 UAS-luciferase, luminescence, 20 h;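 further: Gal4-VP16 expression switched on by copper sulfate through the metallothionein promoter; nearly all actives have a fitted effect of over 50% in size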
RORgamma inh – ROR gamma (mouse) transcription inhibition. P51450. Drosophila S2 Gal4-RORgamma UAS-luciferase reporter, 20 h. Potency, µM (doses to about 53.6 µM), usual class: inhibitors. hit rate 5.4% among 310,000. AID 2551; further: nearly all actives have a fitted effect of over 60% in size
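Stably transfected Drosophila Schneider cells are the test system, with ROR gamma fused to Gal4 and luciferase under UAS control; luminescence is read after 20 hr of 700 uM copper sulfate induction at ambient temperature.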
CBFb-RUNX1 inh – inhibitors of human CBF-beta and RUNX1 interaction | AlphaScreen CBFb-His/RUNX1-biotin binding, biochemical | AID 1477 | 230,000 tested, under 10 active | Q01196+Q13951 | Potency, µM (top dose mostly 59.8 µM), most hits filed as inhibitors
Target sequence (Q01196 whole entry, looked up): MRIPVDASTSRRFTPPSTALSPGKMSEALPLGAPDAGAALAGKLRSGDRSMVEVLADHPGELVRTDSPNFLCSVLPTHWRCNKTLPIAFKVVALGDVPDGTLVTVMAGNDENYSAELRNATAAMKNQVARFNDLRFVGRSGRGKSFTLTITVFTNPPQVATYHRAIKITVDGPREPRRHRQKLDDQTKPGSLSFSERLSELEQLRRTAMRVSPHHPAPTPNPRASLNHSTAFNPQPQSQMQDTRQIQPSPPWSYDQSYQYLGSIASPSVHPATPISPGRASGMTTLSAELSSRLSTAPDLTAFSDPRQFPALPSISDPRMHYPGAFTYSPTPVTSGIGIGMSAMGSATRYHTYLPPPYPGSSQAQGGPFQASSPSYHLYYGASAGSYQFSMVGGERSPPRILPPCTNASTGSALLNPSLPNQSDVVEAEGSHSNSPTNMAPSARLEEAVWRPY
Target sequence (Q13951 whole entry, looked up): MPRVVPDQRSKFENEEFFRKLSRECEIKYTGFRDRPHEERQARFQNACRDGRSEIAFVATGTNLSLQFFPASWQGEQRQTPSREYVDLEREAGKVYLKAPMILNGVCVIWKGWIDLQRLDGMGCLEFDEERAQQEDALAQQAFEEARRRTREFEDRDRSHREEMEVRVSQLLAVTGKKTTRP
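CBFb-His/RUNX1-biotin, 30 nM each, preincubated 20 min RT; compound 15 min RT; Ni + streptavidin beads 50 ng each, 90 min RT; AlphaScreen read.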
CtBP-E1A inh – CtBP/E1A binding inhibition; AlphaScreen GST-E1A/His-CtBP binding, 1536-well; active compounds read low; activity change, % (no concentration beside the values); AID 651724; hit rate 0.49% among 340,000; in the data active means activity change below about -65%; inconclusive means mostly about -30% to -63%
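Homogeneous bead-based format: GST-tagged E1A captured on glutathione donor beads, His-tagged CtBP on nickel acceptor beads; compounds precede bead addition by 2 h at 37 °C.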
Of the large screens only hits and unclear results are named; the others gave an inactive call. Unless noted, the call rests on the fitted dose curve; in most records, active means well fitted curve in the direction sought with a large enough effect; inconclusive means small, poorly fitted or top-dose-only effect, or another doubt; inactive means no such curve, though single readings can be large; an effect the other way counts as inactive or inconclusive.

CCSC1=NC(=O)/C(=C2/C=Cc3ccccc3N2CC)S1	MBNL1 CUG block inconclusive, Six1-Eya2 inh -79, CBFb-RUNX1 inh inconclusive, CtBP-E1A inh -74
Cc1cccc(NC(=S)NCc2cccs2)c1C	Gal4-VP16 FLuc 10µM, RORgamma inh 3.55µM
COc1ccc(CCN(C)C(=O)CSc2nnc(C3CC3)n2N)cc1OC	none (no result: MBNL1 CUG block, Gal4-VP16 FLuc, RORgamma inh, CBFb-RUNX1 inh)
COc1cc(NS(=O)(=O)c2ccc([N+](=O)[O-])cc2)c2ncccc2c1	Gal4-VP16 FLuc 0.891µM, RORgamma inh 0.891µM, CBFb-RUNX1 inh inconclusive (no result: MBNL1 CUG block, Six1-Eya2 inh, CtBP-E1A inh)
Cc1ccc(Sc2nnc(Cc3ccccc3)c3ccccc23)cc1	Gal4-VP16 FLuc inconclusive, RORgamma inh 13µM
O=C1C=C(c2ccc(Cl)c(C(F)(F)F)c2)C[C@@H](c2ccc(Cl)cc2)C1	none (no result: MBNL1 CUG block, Gal4-VP16 FLuc, RORgamma inh, CBFb-RUNX1 inh)
CCCC(=O)NC(Nc1cc(C(F)(F)F)ccc1Cl)C(Cl)(Cl)Cl (stereo unspecified)	Gal4-VP16 FLuc 10µM, RORgamma inh inconclusive
O=C(Nc1nc2ccccc2[nH]1)c1ccccc1F	Gal4-VP16 FLuc 1.8µM, RORgamma inh 0.71µM
CC(C)Oc1ccc(C(=O)CCN2CCCCC2)cc1	Gal4-VP16 FLuc 6.31µM, RORgamma inh 10µM
N=C1/C(=C/c2cccn2Cc2ccc(Cl)cc2)C(=O)N=C2SC=CN12	Gal4-VP16 FLuc 5.01µM, RORgamma inh 3.98µM
Cc1ccccc1C1C(C#N)=C2N=C(N)c3c(sc4c3CCCCC4)N2C2=C1C(=O)CCC2 (stereo unspecified)	Six1-Eya2 inh inconclusive, Gal4-VP16 FLuc inconclusive, RORgamma inh 14µM, CtBP-E1A inh inconclusive
COC(=O)c1c(C)oc(C)c1S(=O)(=O)N(Cc1ccccc1)C(C)C	none (no result: MBNL1 CUG block)
CCOc1cccc(C2C(C(=O)c3ccc(C)o3)=C(O)C(=O)N2c2nnc(C)s2)c1 (stereo unspecified)	none (no result: MBNL1 CUG block, Gal4-VP16 FLuc, RORgamma inh, CBFb-RUNX1 inh)
CC1(C(=O)NCc2ccc(F)c(F)c2)Cc2c(-c3cccc(C(F)(F)F)c3)ccnc2O1 (stereo unspecified)	none (no result: MBNL1 CUG block, Gal4-VP16 FLuc, RORgamma inh, CBFb-RUNX1 inh)
CN(C)CCN(C)c1cc2c(c3c1ccn3C)C1CCC2O1 (stereo unspecified)	none (no result: MBNL1 CUG block, Gal4-VP16 FLuc, RORgamma inh, CBFb-RUNX1 inh)
COc1cccc(/C=N/n2c(N)c(S(=O)(=O)c3cccs3)c3nc4ccccc4nc32)c1	none
Cc1ccc(C2C3C(=O)N(c4ccccc4)C(=O)C3N3CCCN23)cc1 (stereo unspecified)	RORgamma inh inconclusive (no result: CtBP-E1A inh)
CN(C)c1ccc(C=C2C=CC=C2)cc1	Six1-Eya2 inh -65.8 (no result: MBNL1 CUG block, Gal4-VP16 FLuc, RORgamma inh, CBFb-RUNX1 inh)
CCCN1CCC(NC(=O)C2CCN(C(C)=O)CC2)CC1	none (no result: CBFb-RUNX1 inh)
CC1CCCN(S(=O)(=O)c2ccc(C(=O)Nc3nnc(-c4ccco4)o3)cc2)C1 (stereo unspecified)	Six1-Eya2 inh inconclusive, Gal4-VP16 FLuc 0.501µM, RORgamma inh 1.12µM (no result: CBFb-RUNX1 inh)
CCCCCNCC(=O)Nc1cccc(C(=O)Nc2cccc(C(F)(F)F)c2)c1	RORgamma inh inconclusive
O=C(CCOc1ccccc1)Nc1nnc(-c2ccc3c(c2)OCCO3)o1	Six1-Eya2 inh inconclusive, Gal4-VP16 FLuc 20µM, RORgamma inh 8.91µM
Nc1nc(CSC(=S)N2CCCCC2)nc(Nc2ccccc2)n1	RORgamma inh inconclusive
COC(=O)c1ccccc1NC(=O)COC(=O)c1ccccc1N=Nc1ccc(N(C)C)cc1	Six1-Eya2 inh inconclusive, CtBP-E1A inh inconclusive (no result: MBNL1 CUG block)
COc1ccccc1C(=O)CC(=O)c1ccccc1	RORgamma inh 10µM (no result: CBFb-RUNX1 inh)
CCOc1ccc(C(=O)N/N=C/c2cc(Cl)ccc2[N+](=O)[O-])cc1	Gal4-VP16 FLuc 5.6µM, RORgamma inh inconclusive
CCOC(=O)/C=C/CCC/C=C/C(=O)c1ccccc1	none (no result: MBNL1 CUG block, Six1-Eya2 inh, CtBP-E1A inh)
CC(C)C(=O)SCCCCCCC(=O)Nc1nc(-c2ccccc2)cs1	Gal4-VP16 FLuc inconclusive (no result: MBNL1 CUG block, Six1-Eya2 inh, CtBP-E1A inh)
Cn1c2c(c(=O)n(C)c1=O)C(C(F)(F)F)(C(F)(F)F)N=C(c1ccc(Cl)cc1)N2	Gal4-VP16 FLuc 3.2µM, RORgamma inh 6.3µM
CCc1ccc(N/C(SCc2cccc(F)c2)=C(/C#N)C(=O)NCc2ccco2)cc1	Gal4-VP16 FLuc 6.3µM, RORgamma inh 1.6µM
CNc1snc(C)c1C(=O)OC(C)C(=O)NCc1ccccc1 (stereo unspecified)	none (no result: MBNL1 CUG block, Gal4-VP16 FLuc, RORgamma inh, CBFb-RUNX1 inh)
O=C(Nc1nc2ccccc2[nH]1)c1ccc(F)cc1	Gal4-VP16 FLuc 5.6µM, RORgamma inh 2.8µM
Cc1cc2nc(C(C)(C)C)c(Cc3ccsc3)n2c(C)c1Br	none (no result: MBNL1 CUG block, Gal4-VP16 FLuc, RORgamma inh, CBFb-RUNX1 inh)
COc1cccc(COC(=O)Nc2ccccc2)c1OC	none (no result: MBNL1 CUG block, Gal4-VP16 FLuc, RORgamma inh, CBFb-RUNX1 inh)
NCC[C@H](O)C(=O)N[C@@H]1C[C@H](N)[C@@H](O[C@H]2O[C@H](CN)CC[C@H]2N)[C@H](O)[C@H]1O[C@H]1O[C@H](CO)[C@@H](O)[C@H](N)[C@H]1O	none (no result: MBNL1 CUG block, Six1-Eya2 inh, CBFb-RUNX1 inh, CtBP-E1A inh)
COc1ccc(NC(=O)Nc2cccc3c2O[C@H](CN(C)C(=O)Nc2ccc4c(c2)OCO4)[C@@H](C)CN([C@H](C)CO)C3=O)cc1	none (no result: MBNL1 CUG block, Gal4-VP16 FLuc, RORgamma inh, CBFb-RUNX1 inh)
O=C(CSc1nnc2ccccn12)c1ccc2c(c1)OCCO2	Gal4-VP16 FLuc inconclusive, RORgamma inh 13µM
CCOC(=O)c1c(NC(=S)NC)sc2c1CC(C)(C)SC2	Gal4-VP16 FLuc 0.89µM, RORgamma inh 0.4µM
C=CCc1c(Cl)nc(C)nc1NCc1ccccc1	RORgamma inh inconclusive (no result: CBFb-RUNX1 inh)
CN(Cc1ccco1)c1cc(-c2cccc(NS(C)(=O)=O)c2)ncn1	none (no result: MBNL1 CUG block, Six1-Eya2 inh, CBFb-RUNX1 inh, CtBP-E1A inh)
CC(C)Nc1ccc(Nc2ccnc3cc4ccccc4cc23)cc1	Six1-Eya2 inh -70, Gal4-VP16 FLuc inconclusive, RORgamma inh inconclusive, CBFb-RUNX1 inh inconclusive, CtBP-E1A inh -81 (no result: MBNL1 CUG block)
